PubChem BioAssay (NCI)
This is part of a sample that, as a whole, favours compounds with a hit. Of some 83,000 tested, about 20% had one in any assay.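 Negative percent growth values reflect cell death: -40 means 40% of the cells present at the start died, and -100 means all died.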 A number with no mark means an inactive call. Activity calls are given as the source filed them. The calls were made as follows: active = growth percent below 10; inactive = the rest.

What follows are compounds tested on HL-60(TB) leukemia (assay: NCI-60 one-dose screen, 48 h (100 = growth as untreated, 0 = no growth, -100 = all killed)). Conditions: 10 µM unless noted.

**Q.** For `COc1ccc2nc3c(cc2c1)C(=O)CC(c1ccccc1)C3` (stereo not given), which growth is on record?
**A.** The growth was -1.74% (active).

**Q.** With `CC1=CC(=O)c2ccccc2C1=O` as the compound, how does the growth read?
**A.** The growth was 106%.

**Q.** How did the growth turn out when `CO/C(=C1/NC(=O)C(Cc2ccc(O)c(Br)c2)N(C)C(=O)C(C)NC(=O)CCC/C=C(\C)CCC(C)OC1=O)c1ccccc1` (stereo not given) was run?
**A.** Its growth is -58.6% (active).

**Q.** For `C=C[C@@H]1C[C@H](O)Cc2c(C)cc(C)cc2N1`, which growth is on record?
**A.** Its growth is -16.4% (active).

**Q.** With `COc1cc2cc(Oc3ccc(NC(=O)c4ccc(Cl)c(C(F)(F)F)c4)cc3)c(C)nc2cc1OC` as the compound, how does the growth read?
**A.** Its growth is 17.4%.

**Q.** `COc1cc(-c2nn(C(=O)NS(=O)(=O)c3ccccc3)cc2-c2ccncc2)ccc1Cl` was tested. Which growth did it give?
**A.** Its growth is 98.1%.

**Q.** Which growth does the source give for `CCOCC[P+](c1ccccc1)(c1ccccc1)c1ccccc1` here?
**A.** The growth was 11.7%.

**Q.** Which growth does the source give for `CCOC(=O)C(C(C)=O)c1nc2sc3cc(Cl)ccc3n2c(=N)c1C#N` (stereo not given) here?
**A.** Its growth is 115%.

**Q.** For `COc1ccc2ncccc2c1Cc1c(OC)ccc2ncccc12`, which growth is on record?
**A.** Its growth is 42.3%.

**Q.** With `CCCCCCCCCCC[C@@H](C[C@H]1OC(=O)[C@H]1CCCCCC)OC(=O)[C@@H](CC(C)C)NC=O` as the compound, how does the growth read?
**A.** Its growth is -3.28% (active).

**Q.** With `O=C=NC(c1ccccc1)(c1ccccc1)c1ccccc1` as the compound, how does the growth read?
**A.** Its growth is 102%.

**Q.** Which growth does the source give for `O=C(CCCCCCN1CC(=O)N2[C@@H](C3CCCCC3)c3[nH]c4ccccc4c3C[C@H]2C1=O)NO` here?
**A.** The growth was 5.7% (active).

**Q.** With `Nc1cccc(-c2nc3sccn3c2-c2ccnc(NCCCNS(=O)(=O)c3cccc4ccccc34)n2)c1` as the compound, how does the growth read?
**A.** The growth was 7% (active).

**Q.** Which growth does the source give for `Ic1ccccc1-c1ccccc1` here?
**A.** Its growth is 81.2%.

**Q.** For `OCCn1cc(-c2nc(-c3c[nH]c4ncccc34)cs2)c2cc(F)ccc21`, which growth is on record?
**A.** The growth was 60.3%.

**Q.** How did the growth turn out when `COc1ccc(-c2nc(-c3cn(C)c4ncccc34)cs2)cc1` was run?
**A.** Its growth is 13% [100 µM].

**Q.** How did the growth turn out when `COc1ccc(C2OC(c3cc(-c4cc5ccccc5o4)nn3-c3ccccc3)=NN2C(C)=O)cc1` (stereo not given) was run?
**A.** Its growth is 84.3%.

**Q.** Which growth does the source give for `Cc1cnc(NC(=O)C(Cc2ccccc2)NC(=O)c2ccccc2)s1` (stereo not given) here?
**A.** Its growth is 38.7%.

**Q.** `CC(C)(C)c1ccc(Cn2c(-c3nonc3N)nc3ccccc32)cc1` was tested. Which growth did it give?
**A.** Its growth is 51.4%.

**Q.** How did the growth turn out when `Cc1nccc2c3ccc(OCc4cn(-c5ccc(Cl)cc5)nn4)cc3n(CC(C)C)c12` was run?
**A.** Its growth is -49.4% (active).

**Q.** `COc1ccc(/C=N\Nc2nc(SCCC(C)C)nc(-c3ccc(OC)cc3)c2C#N)cc1` was tested. Which growth did it give?
**A.** The growth was 34%.

**Q.** How did the growth turn out when `OCCc1ccc(Cl)cc1` was run?
**A.** Its growth is 104%.

**Q.** With `COC(CCCl)c1ccc(Cl)cc1` (stereo not given) as the compound, how does the growth read?
**A.** The growth was 94.2%.

**Q.** `Cc1cc(N/N=C/c2ccccn2)nc2ccccc12` was tested. Which growth did it give?
**A.** Its growth is -12.8% (active).

**Q.** Which growth does the source give for `CN1CCN(C(=O)c2ccc(NC(=O)c3cc4c(nn3)NCCN4Cc3cc(Cl)ccc3Cl)cc2)CC1` here?
**A.** The growth was 43%.

**Q.** How did the growth turn out when `COc1ccc(C(=O)N2C=Cc3ccccc3C2C#N)cc1` (stereo not given) was run?
**A.** Its growth is 66.5%.

**Q.** For `CC1CCN(CCCCCOc2ccc3oc4cc(Cl)ccc4c(=O)c3c2)CC1`, which growth is on record?
**A.** Its growth is 43.4%.

**Q.** `O=C(C(=O)N1CCCCC1)c1ccc(OC2OC(CO)C(O)C(O)C2O)cc1` (stereo not given) was tested. Which growth did it give?
**A.** Its growth is 77.8%.

**Q.** With `CCOC(=O)Nc1nc2ccc(SCC(C)C)cc2s1` as the compound, how does the growth read?
**A.** Its growth is 11.6%.

**Q.** With `Cc1cccc(C)c1Nc1nnc(-c2ccc(F)cc2)o1` as the compound, how does the growth read?
**A.** The growth was 99.9%.

**Q.** For `CCCOC(=O)N[C@H]1CCc2cc(OC)c(OC)c(OC)c2-c2ccc(SC)c(=O)cc21`, which growth is on record?
**A.** The growth was -39.7% (active).

**Q.** How did the growth turn out when `COc1cc(Oc2cc(-c3cccnc3)ccc2NC(=O)Nc2ccc(F)cc2F)cc(OC)c1OC` was run?
**A.** The growth was 91.3%.

**Q.** How did the growth turn out when `CCOC1(OCC)OC(c2ccccc2)=C(C#N)C(/C=C\c2ccccc2)C1(OCC)OCC` (stereo not given) was run?
**A.** Its growth is 80.1%.

**Q.** `Fc1ccc(Nc2ccc3c(OCCCN4CCOCC4)cccc3n2)cc1F` was tested. Which growth did it give?
**A.** Its growth is 85.3%.

**Q.** With `CCCCCCCCCCCCCCCC[n+]1cccc(C#N)c1` as the compound, how does the growth read?
**A.** The growth was 30.4%.

**Q.** With `CCOC(=O)C1=NN(c2ccccc2)C2=NC(=O)/C(=C\c3cn(-c4ccccc4)nc3-c3cc4ccccc4o3)C(=O)N12` as the compound, how does the growth read?
**A.** The growth was 76.4%.

**Q.** Which growth does the source give for `NC(=S)N/N=C1\c2ccccc2-c2c(F)c(F)c(F)c(F)c21` here?
**A.** Its growth is 44.4%.

**Q.** For `CCOC(=O)COc1ccc2c(c1)O/C(=C\c1ccc(O)cc1)C2=O`, which growth is on record?
**A.** The growth was 112%.

**Q.** With `COc1cccc(-c2nn(C(C)(C)C)cc2-c2ccnc(NCCCNS(=O)(=O)c3cccc4ccccc34)c2)c1` as the compound, how does the growth read?
**A.** Its growth is 104%.

**Q.** How did the growth turn out when `O=C(N1CCC(CN=c2cc3n(-c4ccc(Cl)cc4)c4ccccc4nc-3cc2Nc2ccc(Cl)cc2)CC1)N1CC1` was run?
**A.** Its growth is -73.3% (active).
